Each structure is given as a SMILES string. The panel holds about 83,000 compounds, 20% with a hit somewhere; the sample as a whole holds those more often.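 Percent growth is the endpoint: 0 to 100 indicates growth inhibition (40 means 60% inhibition), 0 means no net growth, and negative values indicate cell death.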 Values without a mark were called inactive. Activity calls are given as the source filed them. How the source made its calls: active means growth percent below 10; inactive means the rest.

The source of these data is PubChem BioAssay (NCI).

Test systems include SR leukemia; RPMI-8226 leukemia; OVCAR-8 ovarian; OVCAR-4 ovarian; IGROV1 ovarian; OVCAR-3 ovarian; HS 578T breast; NCI/ADR-RES ovarian; BT-549 breast; MDA-MB-435 melanoma; SW-620 colon; MCF7 breast; HCT-116 colon; KM12 colon; OVCAR-5 ovarian; SK-OV-3 ovarian; T-47D breast; HCC-2998 colon.
Common to all, as to assay: NCI-60 one-dose screen, 48 h (100 = growth as untreated, 0 = no growth, -100 = all killed)
What all share (conditions): 10 µM unless noted

As for `COC(c1ccccc1)C(Br)C(=O)c1ccccc1` (stereo not drawn), the growth was 79.7% in the assay on SR leukemia; 90.6% with RPMI-8226 leukemia; 92.1% with OVCAR-8 ovarian; 93.1% in the assay on OVCAR-4 ovarian; 96.6% with IGROV1 ovarian; 115% in the assay with OVCAR-3 ovarian. For the same compound, the growth in the assay with HS 578T breast is 111%; with NCI/ADR-RES ovarian, 104%; with BT-549 breast, 92.4%; in the assay with MDA-MB-435 melanoma it was 96.3%; with SW-620 colon, 125%; in the assay with MCF7 breast, 98.5%. Moreover, the growth is 87.7% in the assay with HCT-116 colon and 114% with KM12 colon.

In the case of `CCCCCC(=C/c1ccccc1)/C=N/N=C(N)N`, the growth with SR leukemia is -2.56% (active); with OVCAR-5 ovarian it was 58.8%; in the assay on OVCAR-4 ovarian it was 31.7%; with SK-OV-3 ovarian, 76.9%; in the assay with IGROV1 ovarian it was -63.3% (active); with NCI/ADR-RES ovarian, 41.7%. Moreover, the growth in the assay on T-47D breast is -34.3% (active); in the assay on BT-549 breast, 46.6%; in the assay on MDA-MB-435 melanoma it was -80% (active); in the assay with MCF7 breast, -69.6% (active); in the assay on HCT-116 colon it was -56.6% (active); in the assay on HCC-2998 colon, -79% (active).

For `O=C(/C(Br)=C/c1ccccc1)c1ccccc1`, the growth was -24.9% (active) in the assay with SR leukemia; -26.5% (active) in the assay on OVCAR-8 ovarian; 58.3% in the assay with OVCAR-5 ovarian; 25.7% in the assay on OVCAR-4 ovarian; 105% with SK-OV-3 ovarian; 27.5% in the assay on IGROV1 ovarian. Further, the growth in the assay on OVCAR-3 ovarian was -31.5% (active); with NCI/ADR-RES ovarian it was -11% (active); with T-47D breast, -31.7% (active); in the assay with BT-549 breast it was 95.8%; in the assay on MDA-MB-435 melanoma, -11.2% (active); in the assay with MCF7 breast it was 0.441% (active). In addition, the growth with HCT-116 colon was -100% (active); in the assay on HCC-2998 colon it was 94%; in the assay with KM12 colon, 53.3%.

Regarding `O=C1C(Cl)=C(Nc2ccc(Nc3ccccc3)c(NC3=C(Cl)C(=O)c4ccccc4C3=O)c2)C(=O)c2ccccc21`, the growth in the assay on SR leukemia was 44.6%; with RPMI-8226 leukemia, 27.4%; in the assay on OVCAR-8 ovarian it was 71.5%; in the assay on OVCAR-4 ovarian, 54.8%; in the assay on SK-OV-3 ovarian, 80.5%; with IGROV1 ovarian, 68.6%. Further, the growth with NCI/ADR-RES ovarian is 86.4%; in the assay with T-47D breast it was 14.9%; with BT-549 breast it was 53.3%; with MDA-MB-435 melanoma, 113%; in the assay with SW-620 colon, 33.8%; with MCF7 breast it was 73.7%. The growth in the assay on HCT-116 colon was 51.2%; in the assay on HCC-2998 colon, 55.1%; in the assay with KM12 colon it was 31.6%.

For the compound `CC(=O)/C(=C\c1c(-c2ccccc2)[nH]c2ccccc12)S(=O)(=O)c1ccccc1`, the growth in the assay with SR leukemia was -35.9% (active); with OVCAR-8 ovarian, 12.4%; in the assay on OVCAR-5 ovarian, 1.33% (active); with OVCAR-4 ovarian, 17.7%; with SK-OV-3 ovarian it was 19.3%; with IGROV1 ovarian, -5.76% (active). In addition, the growth in the assay with OVCAR-3 ovarian is -36.6% (active); with HS 578T breast, 8.54% (active); in the assay on NCI/ADR-RES ovarian, -5.66% (active); with T-47D breast, 13%; in the assay with BT-549 breast, 16.9%; with MDA-MB-435 melanoma, 5.41% (active). The growth with MCF7 breast was 10.1%; in the assay on HCT-116 colon it was 9.03% (active); in the assay on HCC-2998 colon it was 4.79% (active); with KM12 colon it was -10.1% (active).

Turning to `COC(=O)c1c[n+]([O-])ccc1OC`, the growth was 111% in the assay with RPMI-8226 leukemia; 110% in the assay on OVCAR-8 ovarian; 117% in the assay on OVCAR-5 ovarian; 123% with OVCAR-4 ovarian; 106% in the assay with SK-OV-3 ovarian; 107% with IGROV1 ovarian. Besides, the growth in the assay on OVCAR-3 ovarian is 113%; with HS 578T breast it was 109%; in the assay with NCI/ADR-RES ovarian, 105%; in the assay on T-47D breast it was 114%; in the assay on BT-549 breast, 111%; in the assay on MDA-MB-435 melanoma, 102%. Moreover, the growth in the assay on SW-620 colon is 109%; in the assay on MCF7 breast, 101%; with HCT-116 colon, 113%; with HCC-2998 colon, 104%; in the assay with KM12 colon it was 111%.

For `C[C@]12CC[C@H]3[C@@H](CC[C@H]4C[C@@H](O)CC[C@@]43C)[C@@H]1CC(=O)C2`, the growth with SR leukemia is 89.8%; with OVCAR-8 ovarian, 95.3%; in the assay with OVCAR-5 ovarian it was 94.8%; in the assay with OVCAR-4 ovarian, 104%; with SK-OV-3 ovarian it was 118%; in the assay on IGROV1 ovarian, 103%. Besides, the growth was 112% in the assay with OVCAR-3 ovarian; 106% in the assay with NCI/ADR-RES ovarian; 106% in the assay on T-47D breast; 116% in the assay on MDA-MB-435 melanoma; 103% in the assay on SW-620 colon; 124% with MCF7 breast. In addition, the growth with HCT-116 colon was 99.3%; in the assay on HCC-2998 colon, 101%; in the assay with KM12 colon, 108%.

Regarding `c1ccc2[nH]c(-c3ccc(OCCCCCOc4ccc(-c5nc6ccccc6[nH]5)cc4)cc3)nc2c1`, the growth with SR leukemia was -22.3% (active); with RPMI-8226 leukemia, -79.4% (active); in the assay on OVCAR-8 ovarian it was -45.6% (active); in the assay with OVCAR-4 ovarian it was -60.5% (active); in the assay with SK-OV-3 ovarian, 207%; in the assay on IGROV1 ovarian, 38.3%. For the same compound, the growth with OVCAR-3 ovarian was 20.4%; in the assay on HS 578T breast it was 4.31% (active); in the assay on NCI/ADR-RES ovarian, -0.189% (active); with T-47D breast, -60.3% (active); in the assay with BT-549 breast, -13.5% (active); in the assay with MDA-MB-435 melanoma it was 8.59% (active). The growth is -3.03% (active) in the assay with SW-620 colon; -39.3% (active) with MCF7 breast; -21.8% (active) in the assay on HCT-116 colon; 14.8% with HCC-2998 colon; 23.5% in the assay with KM12 colon.

Take `Cc1cc(CSc2ccc(Cl)cc2)ccc1N`: the growth was 93.5% in the assay on SR leukemia; 15.5% in the assay with RPMI-8226 leukemia; 99.8% in the assay with OVCAR-8 ovarian; 96.9% in the assay on OVCAR-4 ovarian; 106% in the assay on SK-OV-3 ovarian; 86% in the assay with IGROV1 ovarian. Moreover, the growth is 97.6% with OVCAR-3 ovarian; 95% in the assay on NCI/ADR-RES ovarian; 84.1% in the assay with T-47D breast; 55.6% with BT-549 breast; 104% in the assay on MDA-MB-435 melanoma; 112% with MCF7 breast. For the same compound, the growth in the assay on HCT-116 colon was 101%; with HCC-2998 colon it was 97.7%; in the assay with KM12 colon it was 70.7%.

For `CN1NC(c2ccccc2)NN(C)C1=O`, the growth in the assay on RPMI-8226 leukemia is 105%; with OVCAR-8 ovarian, 103%; in the assay with OVCAR-5 ovarian it was 109%; with OVCAR-4 ovarian it was 101%; with SK-OV-3 ovarian, 104%; in the assay with IGROV1 ovarian, 109%. The growth in the assay on OVCAR-3 ovarian was 112%; with HS 578T breast it was 113%; with NCI/ADR-RES ovarian, 101%; with T-47D breast it was 95.7%; in the assay with BT-549 breast it was 109%; in the assay on MDA-MB-435 melanoma it was 102%. Besides, the growth in the assay on SW-620 colon was 91.1%; with MCF7 breast, 96.3%; in the assay with HCT-116 colon it was 101%; with HCC-2998 colon, 103%; with KM12 colon it was 118%.
